Measurements from PubChem BioAssay (NCATS).
Records with an inconclusive call do not appear. A call without a number means that no potency is given here. The source made the active and inactive calls. The call rests on the fitted dose curve; in most records, active means well fitted cell-killing curve with a large enough effect; inconclusive means small, poorly fitted or top-dose-only effect, or effect the other way; inactive means no such curve, though single readings can be large or run the other way. Non-standard residues stand in square brackets, D forms with d. Residues, ends and D or L forms follow the SMILES beside them. *: point of attachment. Sta = CC(C)C[C@H](N)[C@@H](O)CC(=O)O; Isovaleryl = CC(C)CC(=O)*

Test: Quantitative High-Throughput drug screen in 47 multiple myeloma cell lines against the NCATS MIPE library collection: MOLP8_DSMZ cell viability assay (AID 1918977); further: nearly all actives have a fitted effect of over 45% in size
Settings: MOLP8 myeloma viability, CellTiter-Glo ATP luminescence, 48 h; series mostly up to 45.8 µM
Source text: PI: Beverly A. Mock Ph.D.
Laboratory of Cancer Biology and Genetics,
Center for Cancer Research, National Cancer Institute,
National Institute of Health, Bethesda, Maryland
Drug resistance and disease progression are common in multiple myeloma (MM) patients, underscoring the need for new therapeutic combinations. […] We hypothesized that effective combinations would reduce MYC expression and enhance p16 activity. […] These preclinical data identify potentially useful drug combinations for evaluation in drug-resistant MM and reveal potential mechanisms of combined drug sensitivity.
Described herein is the primary MIPE qHTS used to cherrypick compounds. Validated compounds were then further tested for potential synergistic activiy.
[1] Peat TJ, Gaikwad SM, Dubois W, Gyabaah-Kessie N, Zhang S, Gorjifard S, Phyo Z, Andres M, Hughitt VK, Simpson RM, Miller MA, Girvin AT, Taylor A, Williams D, D'Antonio N, Zhang Y, Rajagopalan A, Flietner E, Wilson K, Zhang X, Shinn P, Klumpp-Thomas C, McKnight C, Itkin Z, Chen L, Kazandijian D, Zhang J, Michalowski AM, Simmons JK, Keats J, Thomas CJ, Mock BA. Drug combinations identified by high-throughput screening promote cell cycle transition and upregulate Smad pathways in myeloma. Cancer Lett. 2023 Aug 1;568:216284. doi: 10.1016/j.canlet.2023.216284. Epub 2023 Jun 24. PMID: 37356470; PMCID: PMC10408729.
SEQUENCE No. (e.g., 1, 2, 3, etc.); […] (e.g., Cells, Incubation, Reagent, etc.); VALUE and DESCRIPTION.
1; Cells; 5 uL; white, solid bottom 1536-well Greiner assay plate.
2; Compounds; 23 nL; Kalypsis pin tool (Wako USA) equipped with a 1536-well pin head to transfer to the assay plates.
3; Incubation; 48 hours; 37C incubation.
4; Reagent;5uL; CellTiter Glo (Promega).
5; Detector; 425V; Luminescence; Viewlux PerkinElmer.
NOTES (numbers refer to Sequence numbers above)
1. The cell-based screening methods employed in this study were like those previously published. Briefly, the corresponding myeloma cell lines were screened in 1,536-well plates with 500 cells, 5-uL per well for inhibition of cell viability (assessed by measuring ATP levels with CellTiterGlo).
2. NCATS MIPE 4.0 library of approved and investigational drugs were added using the Kalypsis pin tool. Wells treated with DMSO only for 100% viability and media only for 0% viability were used as controls.
3. The assay plates were covered and incubated for 48 hours in a 37C, 5% CO2 incubator with controlled humidity.
4. After 48 hours, CellTilter-GloTM luminescent substrate mix (Promega) reagent was added to the assay plate and plates we incubated for 5 min at room temperature.
5. Signal was measured as median relative luminescence units on a ViewLux (PerkinElmer) multiplate reader.
[1] Heske CM, Davis MI, Baumgart JT, Wilson K, Gormally MV, Chen L, Zhang X, Ceribelli M, Duveau DY, Guha R, Ferrer M, Arnaldez FI, Ji J, Tran HL, Zhang Y, Mendoza A, Helman LJ, Thomas CJ. Matrix Screen Identifies Synergistic Combination of PARP Inhibitors and Nicotinamide Phosphoribosyltransferase (NAMPT) Inhibitors in Ewing Sarcoma. Clin Cancer Res. 2017 Dec 1;23(23):7301-7311. doi: 10.1158/1078-0432.CCR-17-1121. Epub 2017 Sep 12. PMID: 28899971; PMCID: PMC6636827.
Potency means the concentration at half of the fitted maximal effect.

Question: With CCCc1cc(=O)[nH]c(=S)[nH]1 as the molecule, how does the Potency read?
Answer: inactive

Question: Which Potency does the source give for CC(S)C(=O)NCC(=O)O (stereo not given) here?
Answer: inactive

Question: Which Potency does the source give for COc1ccccc1N1CCN(CCN(C(=O)C2CCCCC2)c2ccccn2)CC1 here?
Answer: inactive

Question: With CNC[C@@H](O)[C@@H](O)[C@H](O)[C@H](O)CO as the molecule, how does the Potency read?
Answer: inactive

Question: With CCN(CCO)CCCC(C)Nc1ccnc2cc(Cl)ccc12 (stereo not given) as the molecule, how does the Potency read?
Answer: inactive

Question: With CC(C)CC(=O)N[C@H](C(=O)N[C@H](C(=O)N[C@@H](CC(C)C)[C@@H](O)CC(=O)N[C@@H](C)C(=O)N[C@@H](CC(C)C)[C@@H](O)CC(=O)O)C(C)C)C(C)C (Isovaleryl-VV[Sta]A[Sta]-OH) as the molecule, how does the Potency read?
Answer: inactive

Question: With C[C@H](Cn1cnc2c(N)ncnc21)OCP(=O)(O)O as the molecule, how does the Potency read?
Answer: inactive

Question: For CCCCC(CC)COC(=O)C(C#N)=C(c1ccccc1)c1ccccc1 (stereo not given), which Potency is on record?
Answer: inactive

Question: For CCN(CC)CCOc1ccc(Nc2ncc3cc(-c4c(Cl)cccc4Cl)c(=O)n(C)c3n2)cc1, which Potency is on record?
Answer: 0.059 µM (active)

Question: With O=c1c(O)c(-c2ccc(O)cc2O)oc2cc(O)cc(O)c12 as the molecule, how does the Potency read?
Answer: inactive

Question: Which Potency does the source give for OC(CN1CCN(c2cccc(Cl)c2)CC1)C(c1ccccc1)c1ccccc1 (stereo not given) here?
Answer: inactive

Question: With CCc1nc(N)nc(N)c1-c1ccc(Cl)cc1 as the molecule, how does the Potency read?
Answer: inactive

Question: For Nc1nc(N)c(N=O)c(OCC2CCCCC2)n1, which Potency is on record?
Answer: 5.26 µM (active)

Question: With O=Nc1c(-c2c(O)[nH]c3cc(Br)ccc23)[nH]c2ccccc12 as the molecule, how does the Potency read?
Answer: 16.6 µM (active)

Question: For O=c1cc(N2CCOCC2)oc2c(-c3ccccc3)cccc12, which Potency is on record?
Answer: 7.43 µM (active)

Question: For COc1cc2nc(N3CCN(C(=O)C4CCCO4)CC3)nc(N)c2cc1OC (stereo not given), which Potency is on record?
Answer: inactive

Question: With Nc1ccn([C@@H]2O[C@H](CO)[C@@H](O)C2O)c(=O)n1 (stereo not given in full) as the molecule, how does the Potency read?
Answer: inactive

Question: For Nc1cc(C(Cl)=C(Cl)Cl)c(S(N)(=O)=O)cc1S(N)(=O)=O, which Potency is on record?
Answer: inactive

Question: Which Potency does the source give for C[C@]12CCC(=O)C=C1CC[C@@H]1[C@H]2[C@@H](O)C[C@@]2(C)[C@H]1CC[C@]2(O)C(=O)CO here?
Answer: inactive

Question: For Cc1ccc(C)c(OCCCC(C)(C)C(=O)O)c1, which Potency is on record?
Answer: inactive

Question: With CC1(C)NC(=O)N(c2ccc([N+](=O)[O-])c(C(F)(F)F)c2)C1=O as the molecule, how does the Potency read?
Answer: inactive

Question: For Cc1cc2cc3c(C)cc(=O)oc3c(C)c2o1, which Potency is on record?
Answer: inactive

Question: With CCOC(=O)C1=C(O)C(=O)N(Cc2ccccc2)C1 as the molecule, how does the Potency read?
Answer: inactive

Question: For Cc1cc2c(s1)Nc1ccccc1N=C2N1CCN(C)CC1, which Potency is on record?
Answer: inactive

Question: Which Potency does the source give for O=c1c(O)c(-c2cc(O)c(O)c(O)c2)oc2cc(O)cc(O)c12 here?
Answer: 18.7 µM (active)

Question: Which Potency does the source give for COc1cc(C(C)=O)ccc1OCCCN1CCC(c2noc3cc(F)ccc23)CC1 here?
Answer: inactive

Question: With CN(C)c1ccc2nc3ccc(=[N+](C)C)cc-3sc2c1 as the molecule, how does the Potency read?
Answer: 3.32 µM (active)

Question: With C[C@@H](N)C1CCC(C(=O)Nc2ccncc2)CC1 (stereo not given in full) as the molecule, how does the Potency read?
Answer: inactive

Question: Which Potency does the source give for COc1cc(OC)c(C(=O)CCCN2CCCC2)c(OC)c1 here?
Answer: inactive

Question: Which Potency does the source give for Cc1cc(=O)oc2cc(O)ccc12 here?
Answer: inactive

Question: Which Potency does the source give for CN(C)c1ccc(O)c2c1C[C@H]1C[C@H]3[C@H](N(C)C)C(=O)C(C(N)=O)=C(O)[C@@]3(O)C(=O)C1=C2O here?
Answer: 20.9 µM (active)

Question: For O=C(NC(Cc1cc(=O)[nH]c2ccccc12)C(=O)O)c1ccc(Cl)cc1 (stereo not given), which Potency is on record?
Answer: inactive

Question: For CC(=O)O[C@H]1C(=O)[C@@]2(C)C([C@H](OC(=O)c3ccccc3)[C@]3(O)C[C@H](OC(=O)[C@H](O)[C@@H](NC(=O)c4ccccc4)c4ccccc4)C(C)=C1C3(C)C)[C@]1(OC(C)=O)CO[C@@H]1C[C@@H]2O (stereo not given in full), which Potency is on record?
Answer: inactive

Question: For Cc1cc(C2CCCCC2)n(O)c(=O)c1, which Potency is on record?
Answer: 4.18 µM (active)

Question: Which Potency does the source give for CCOC(=O)C1=C[C@@H](OC(CC)CC)[C@H](NC(C)=O)[C@@H](N)C1 here?
Answer: inactive

Question: With C[Se]CCC(N)C(=O)O (stereo not given) as the molecule, how does the Potency read?
Answer: inactive

Question: Which Potency does the source give for c1cnc2cc3c(cc2n1)C1CNCC3C1 here?
Answer: inactive

Question: With COC(=O)C1=C(C)NC(C)=C(C(=O)OCCCN2CCC(c3ccccc3)(c3ccccc3)CC2)C1c1cccc([N+](=O)[O-])c1 (stereo not given) as the molecule, how does the Potency read?
Answer: inactive

Question: With S=c1nc[nH]c2nc[nH]c12 as the molecule, how does the Potency read?
Answer: inactive

Question: For CC(=O)NC[C@H]1CN(c2ccc(N3CCOCC3)c(F)c2)C(=O)O1, which Potency is on record?
Answer: 7.43 µM (active)
